Screens: PubChem BioAssay, several laboratories
Sampled rows, rich in hits. Any-hit rate of the full collection: about 4.6%.
tim23-1 inh – growth inhibitors of tim23-1 mutant yeast, primary screen, luminescence, uHTS; inhibition, % at 20 µM; 1.3% of 330,000 active; S. cerevisiae tim23-1 growth, BacTiter-Glo luminescence, 24 h;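 active = growth inhibition of the mutant yeast at or above 50%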;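 also: temperature-sensitive mutant grown at 25 °C; plate controls were DMSO-treated mutant yeast for no effect and medium wells lacking yeast for full effect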
SKKanGAS inh – S. pyogenes SKKanGAS growth inhibitors in kanamycin, primary screen, streptokinase expression inhibitor project, SKKanGAS strain, BacTiter-Glo luminescence. 1.3% of 300,000 active. 6 h. AID 1662, 2009. inhibition, % at 7.5 µM;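 active = mean replicate score, as percent of positive control median, at least 50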;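 also: strain carries kanamycin resistance gene driven by streptokinase promoter and grows in 40 µg/ml kanamycin; loss of luminescence reflects streptokinase promoter inhibition or plain growth inhibition; 0% = median of DMSO wells and 100% = positive control at its reference dose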
PfHsp90 yeast 2 – growth inhibition of PfHsp90-expressing yeast, primary screen, antimalarial PfHsp90 inhibitor project, S. cerevisiae, BacTiter-Glo luminescence, single point, set 2 | BacTiter-Glo ATP, 48 h; yeast lacking PDR1 and PDR3 efflux regulators | inhibition, % at 9.4 µM | 0.32% of 310,000 active | AID 504621, 2011;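 active = every replicate shows inhibition above about 80%, whatever the replicate mean, limit read from the data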;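 also: 0% = DMSO neutral controls and 100% = 20 µM radicicol positive controls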
NLRP3 yeast inh – NALP3 inflammasome inhibitors in reconstituted yeast, primary screen, luminescence, uHTS; Yeast reconstituted NLRP3/ASC/caspase-1, beta-gal luminescence, 24 h; inhibition, % at 10 µM; 0.39% of 330,000 active; AID 2825, 2010;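 active = inhibition of 50% or more; inactive = inhibition below 50%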;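 also: plate controls were induced DMSO wells for no effect and uninduced yeast grown without galactose for full effect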
TIM10 inh – growth inhibitors of isogenic TIM10 control yeast, primary screen, counter-screen for tim10-1 yeast inhibitor project, luminescence, uHTS. AID 463195, 2010. 1.4% of 330,000 active. inhibition, % at 10 µM. S. cerevisiae TIM10 strain growth, BacTiter-Glo luminescence, 24 h;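 active = inhibition of 40% or more at the single tested concentration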;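 also: wild-type TIM10 isogenic control strain grown at permissive 25 °C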
tim10-1 inh – growth inhibitors of tim10-1 mutant yeast, primary screen, luminescence, uHTS. S. cerevisiae tim10-1 ts strain growth, BacTiter-Glo, 24 h. inhibition, % at 20 µM. 2.2% of 330,000 active;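 active = inhibition of at least 40%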;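 also: mutant grown at 25 °C; 0% = DMSO wells with yeast and 100% = wells holding no yeast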
tim10-1 confirm – growth inhibitors of tim10-1 mutant yeast, confirmation, single concentration, luminescence, S. cerevisiae | shares compounds with tim10-1 inh | S. cerevisiae tim10-1 ts strain growth, BacTiter-Glo, 24 h | inhibition, % at 20 µM | 56% of 7,400 active | AID 463213, 2010;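 active = inhibition of yeast growth at or above a set limit in either of two repeat tests at 20 µM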;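 also: tim10-1 mutant grown at permissive 25 °C to find synthetic lethal compounds; 0% = DMSO yeast wells and 100% = medium wells without yeast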
Starred values were filed as active, the others as inactive; x = no result given.

SMILES	tim23-1 inh	SKKanGAS inh	PfHsp90 yeast 2	NLRP3 yeast inh	TIM10 inh	tim10-1 inh	tim10-1 confirm
CCc1nc2cc(Cl)c(Cl)cc2[nH]1	27	-6	5	29	32	41*	37*
Cc1ccc2c(C)nc(N/C(N)=N/S(=O)(=O)c3ccc([N+](=O)[O-])cc3)nc2c1	30	7	x	41	25	42*	26
O=C(C1CC1)N1CCc2cc(Br)cc(S(=O)(=O)N3CCN(c4ccccn4)CC3)c21	28	3	17	20	10	44*	37*
Cc1cc(C)n(-c2nc(NCCCO)c3c4c(sc3n2)CCCC4)n1	39	55*	x	23	27	50*	27
CCCc1cc(-c2n[nH]c(=S)n2-c2cccc(C)c2)cs1	49	-7	-30	18	28	46*	39*
Cc1[nH]c2ccccc2c1C(O)CN1CCN(c2cccc(C(F)(F)F)c2)CC1 (stereo not drawn)	-3	-3	22	-6	26	55*	48*
COC(=O)c1ccc(NC(=O)CN2CCN(S(=O)(=O)c3ccc(Br)cc3)CC2)cc1	34	45	-2	7	15	46*	36*
COc1ccc(-c2csc3ncnc(NCCN4CCOCC4)c23)cc1	25	-4	-4	10	11	19	x
Nc1cc(Cl)ccc1Oc1ccc2ccccc2c1	28	-1	-18	18	9	61*	57*
O=C(NNS(=O)(=O)c1ccc([N+](=O)[O-])cc1)c1ccc([N+](=O)[O-])cc1	5	8	4	20	0	-8	x
CCCCSCCCNC(=O)Nc1ccc(C)c(C)c1	31	-7	x	7	1	47*	15
Nc1nc(Cl)nc2c1ncn2C1CC(O)C(CO)O1 (stereo not drawn)	-15	2	4	20	12	4	x
O=C1CCC(C(=O)N2CCCC(Nc3ccc(F)cc3)C2)=NN1 (stereo not drawn)	-1	42	16	10	3	-4	x
Cc1cc(O)c(C(=O)/C=C/c2ccccc2Br)c(=O)o1	35	33	11	18	23	46*	11
Cc1cccc(-c2noc(CN(C)C(=O)c3ccc4c(c3)OCO4)n2)c1	5	-6	-34	10	-18	3	x
Cc1ccc(-c2csc(C3C(N)=NC(S)=C(C#N)C34CCCCC4)n2)cc1 (stereo not drawn)	33	4	x	13	33	45*	19
COc1ccccc1N1CCN(C(=O)CSc2nc3ccccc3nc2N2CCC(C)CC2)CC1	34	33	3	24	17	21	x
O=C(Nc1ccc(Cl)cc1)[C@@H]1[C@@H]2C(=O)N(c3ccc(Cl)cc3Cl)C(=O)[C@@H]2[C@H]2C=CC=NN21	31	9	x	-9	14	45*	27
Nc1nc2ccc(S(=O)(=O)N3CCCCC3)cc2s1	15	-1	-22	17	2	40*	20
CC1CCC(NC(=O)c2cccc(S(=O)(=O)N3CCN(c4ccc(F)cc4)CC3)c2)CC1 (stereo not drawn)	6	25	x	13	13	14	x
CS(=O)(=O)c1sc2nc(-c3cccs3)cc(-c3ccccc3)c2c1N	7	41	-9	1	34	18	x
O=C(CCl)NNC(=O)c1c(O)c2ccccc2[nH]c1=O	11	4	0	8	-24	-40	x
O=[N+]([O-])c1cc(Cl)ccc1N1CCN(c2ccccc2O)CC1	37	-1	-5	6	40	59*	53*
CCN(CC)CCN(C(=O)c1ccc(Br)s1)c1nc2cc3c(cc2s1)OCCO3	22	-4	9	17	16	15	x
Clc1ccc(C2=CC(c3ccco3)n3ncnc3N2)cc1 (stereo not drawn)	24	10	-4	17	29	43*	33*
SMILES	tim23-1 inh	SKKanGAS inh	PfHsp90 yeast 2	NLRP3 yeast inh	TIM10 inh	tim10-1 inh	tim10-1 confirm
CCOc1ccccc1NC(=O)c1c(NC(=O)CCC(=O)O)sc2c1CCCCC2	28	x	-6	3	22	32	x
CN(C)c1ccc(S(=O)(=O)N2CCCCC2)cc1NC(=O)CCNC(=O)c1ccco1	-5	x	0	18	6	-13	x
Cc1ccc(-c2nc(-c3ccccn3)no2)cc1[N+](=O)[O-]	18	19	7	18	1	8	x
CCCn1nc(NC(=O)c2cccs2)c2cc3cc(C)ccc3nc21	43	35	-15	25	15	41*	31*
Fc1c(F)c(C(F)(F)F)c(F)c(F)c1N/N=C\c1cccs1	43	25	-39	8	37	47*	69*
COc1ccccc1CNC(=S)Nc1ccc(F)cc1	33	0	-2	-21	16	48*	1
COc1cc(C(=O)N/N=C/c2coc3ccccc3c2=O)cc(OC)c1OC	33	0	31	3	9	20	x
CCC(=O)N1c2ccc(S(=O)(=O)CCC(=O)N3CCn4c3nc3ccccc34)cc2CC1C (stereo not drawn)	6	-3	16	-15	17	45*	29
COc1cc(CC(=O)OCc2ccccc2F)cc(OC)c1OC	10	-1	-11	19	10	-7	x
O=S(=O)(c1cccc(C(F)(F)F)c1)N1CCN(CC(O)COCc2ccccc2)CC1 (stereo not drawn)	23	x	19	23	17	10	x
COC(=O)c1ccc(/C=C/c2ccc3cccc(OC(C)=O)c3n2)cc1	19	53*	-34	17	20	40	24
Cc1ccc(NC(=O)CSC2=Nc3ccccc3C3CC=NN23)c(C)c1 (stereo not drawn)	25	4	-29	4	17	44*	9
Cc1c(NC(=O)Nc2cc(Cl)ccc2Cl)c(=O)n(-c2ccccc2)n1C	3	-7	2	9	14	-10	x
O=C1C(Cl)=C(NCCCO)C(=O)c2ccccc21	30	6	-3	21	25	29	x
Cc1cccc(NC(=O)c2cccc([N+](=O)[O-])c2O)c1C	x	x	28	x	x	x	x
COc1ccccc1/C=C1\SC(=S)N(CCC(=O)N2CCCCC2CCO)C1=O (stereo not drawn)	34	3	2	12	16	42*	9
O=C(N1CCC(n2nc(-c3ccccc3)oc2=O)CC1)C1(c2ccc(Cl)cc2)CC1	43	4	-18	22	26	53*	2
Cc1ccc(S(=O)(=O)Nc2ccc(N=Nc3ccc(O)cc3)cc2)cc1	38	13	-28	42	34	40*	47*
